This passage reports inhibition results from PubChem BioAssay AID624330 (Southern Research Specialized Biocontainment Screening …, 2012).

The structures appear in SMILES notation. Hit rate of the full screen: of about 340,000 compounds, about 2,100 (0.62%) were called active. The list is a sample of the results. Potency and affinity values are given separately. Values without a mark were called inactive.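 Rule for the calls: active = first-screen hits whose inhibition reached a set limit at any dose in the follow-up dose series; inconclusive = inhibition above the set first-screen limit but never retested; inactive = the rest.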

Sequence of Rac GTPase-activating protein 1 (Homo sapiens) (Q9H0H5 whole entry, looked up): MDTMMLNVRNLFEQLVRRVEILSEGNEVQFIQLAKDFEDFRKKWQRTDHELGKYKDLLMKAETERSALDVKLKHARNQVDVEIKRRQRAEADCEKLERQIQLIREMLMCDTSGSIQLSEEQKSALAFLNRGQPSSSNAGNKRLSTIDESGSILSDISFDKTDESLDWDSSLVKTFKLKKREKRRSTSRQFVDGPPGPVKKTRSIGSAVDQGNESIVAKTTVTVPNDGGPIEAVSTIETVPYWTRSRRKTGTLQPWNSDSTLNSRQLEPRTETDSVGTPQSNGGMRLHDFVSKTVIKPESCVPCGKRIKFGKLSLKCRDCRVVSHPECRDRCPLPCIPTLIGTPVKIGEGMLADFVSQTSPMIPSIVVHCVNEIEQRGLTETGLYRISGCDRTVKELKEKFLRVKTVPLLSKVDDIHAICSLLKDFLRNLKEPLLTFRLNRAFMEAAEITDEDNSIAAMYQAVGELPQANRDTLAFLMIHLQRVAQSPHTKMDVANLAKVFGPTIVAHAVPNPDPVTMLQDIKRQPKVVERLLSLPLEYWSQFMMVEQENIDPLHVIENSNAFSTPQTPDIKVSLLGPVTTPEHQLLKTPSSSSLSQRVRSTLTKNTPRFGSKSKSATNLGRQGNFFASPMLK

This experiment concerns the target Rac GTPase-activating protein 1 (Homo sapiens) (UniProt Q9H0H5). As to the kind of experiment: blockers of MgcRacGAP-driven Rac1 GTP hydrolysis – biochemical, ADP Hunter fluorescence, primary and confirmatory, confirmation (AID 624330).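 Note: fluorescence reports GDP produced by GAP-driven GTP hydrolysis.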 As to conditions: MgcRacGAP-stimulated Rac1 GTP hydrolysis, at 30 µM, active compounds read high, GST-tagged Rac1 F28L mutant substrate.
In the case of `COc1ccc(-c2c[n+]3c4n2CCCCC4=C(c2ccccc2)C3)cc1`, the inhibition is 8.53%.
For `CCOC(=O)C1CCN(C(=O)CN2C(=O)c3cccnc3Oc3ccccc32)CC1`, the inhibition is 6.53%.
Regarding `COc1ccc(NC(=O)CCNS(=O)(=O)c2ccc3c(c2)CC(C)N3C(=O)C2CC2)cc1` (stereo not given), the inhibition is 8.6%.
For `COc1ccc(-c2cc(C(=O)N(C)Cc3ccc(F)cc3)c3ccccc3n2)cc1OC` the value was 9.06%; for `CCSc1nnc([C@H](Cc2c[nH]c3ccccc23)NC(=O)OC(C)(C)C)o1`, 5.34%; for `Cc1ccc(NCCC(=O)c2cccs2)cc1Cl`, -0.47%.
For `COc1ccc(NC(=O)CCC(=O)c2cccs2)cc1Cl` the value was 1.13%; for `O=C1CCNc2c(Cl)cc(Cl)cc21`, -0.57%; for `Cc1ccc(OC(=O)C(F)(F)F)c2c1NCCC2`, 22.1%.
For the compound `COCc1[nH][nH]c(=O)c1C=Nc1ccc(Cl)cc1`, the inhibition was 8.52%.
Next, `Cc1ccc(N(CC(=O)Nc2ccccc2-c2ccccc2)S(=O)(=O)c2ccccc2)cc1`: 1.42%; `COc1ccc(O)c(/C=N/N=C2/C(=O)Nc3ccccc32)c1`: 10.2%.
For `O=C1Nc2ccccc2/C1=N/N=C/c1cccc(O)c1` the value was -0.92%; for `C#CCOCCOCCOCCNc1nc(N2CCN(C(=O)[C@H](Cc3ccc(O)cc3)n3cc([C@@H](N)C(C)CC)nn3)CC2)nc(N2CCN(C(=O)[C@H](Cc3cc4ccccc4[nH]3)n3cc([C@@H](N)C(C)CC)nn3)CC2)n1` (stereo not given in full), 7.82%.
With `O=C(c1ccccc1)c1ccc2nc(-c3ccco3)c(-c3ccco3)nc2c1`, the inhibition is 25.8%.
For `O=C(Nc1ccccc1)c1ccc2nc(-c3ccco3)c(-c3ccco3)nc2c1` the value was 14.3%; for `CCc1cccc(C)c1NC(=O)c1cccc(N(C)C)c1`, 23.8%.
Consider `CCCCCCCCC1=NCCc2c1[nH]c1ccccc21`, for which the inhibition is 12.8%.
As to `Cc1cc(=O)[nH]c2cc(O)ccc12`, the inhibition was 5.17%.
For `CCOCCc1nnc(NC(=O)Cc2c(F)cccc2Cl)s1` the value was -4.41%.
Next, `NC(=O)c1ncn([C@@H]2O[C@H](CNCc3ccccc3OCc3ccc(Cl)cc3Cl)[C@@H](O)[C@H]2O)n1`: -6.96%; `CCOc1ccc(Br)cc1CNc1ccc2c(c1)OCCO2`: 24.3%; `O=C(Cc1ccccc1[N+](=O)[O-])Nc1ccc2c(c1)OCCO2`: 2.24%.
Next, `O=C(NCc1cccs1)c1ccc2c(c1)OCCO2`: -0.21%.
For `Cc1ccc(S(=O)(=O)NCc2ccco2)cc1C`, the inhibition was 0.0567%.
For `O=C(NCc1cccs1)Nc1ccc2c(c1)OCO2` the value was -0.17%.
Next, `Cc1ccc(Nc2nc(N)c([N+](=O)[O-])c(NCc3ccco3)n2)cc1C`: 2.81%; `O=C(O)CCNc1ccc2c(c1)OCCO2`: 19.4%.
Next, `COc1ccc(C(=O)CCNc2ccc3c(c2)OCCO3)cc1`: 38.5%; `CCCn1c(=O)[nH]c(=O)c2c1nc(-c1ccc3c(c1)OCCO3)n2CCN1CCOCC1`: 10.3%; `O=S(=O)(c1ccccc1)N(Cc1ccccn1)Cc1ccccn1`: 3.72%.
As to `C/C=C(\C)C(=O)OC(C)(C)[C@H]1Cc2cc3ccc(=O)oc3cc2O1`, the inhibition is 7.55%.
Take `CCC(c1nnc(SCC(=O)Nc2cc(Cl)ccc2C#N)n1C1CCCCC1)N(C)C` (stereo not given): the inhibition was 5.01%.
For `CCc1ccc(-c2cc(C(=O)O)c3ccccc3n2)s1`, the inhibition is -3.07%.
For `CCCN(CCC)CCCNC(=O)c1cc2c(=O)[nH]c3ccccc3c2s1` the value was 23.4%; for `O=C(Cc1ccc(Cl)cc1)SCc1ccccc1`, 4.82%.
On to `O=C(NNC(=O)c1cc([N+](=O)[O-])ccc1Cl)c1cccnc1`, for which the inhibition was 3.49%.
Next, `O=c1[nH]c2ccc(S(=O)(=O)Nc3ccc(Br)cc3)cc2[nH]1`: 0.44%.
Next, `Cc1ccc(NCC(O)C(O)C(O)CO)cc1C` (stereo not given): 9.4%; `Cc1ccc(NCc2ccccc2O)cc1`: 19.1%.
`Cc1ccc(NCCC#N)cc1C`: the inhibition was -10%.
Next, `Cc1cccc(NCc2ccccc2O)c1`: 13.2%; `COc1ccc(C(CCc2ccc(C)o2)NC(=O)Nc2ccc(OC)cc2OC)cc1` (stereo not given): 0.8%; `C/C=C(\C)C(=O)NCCN1C2=NC[C@@H](Cc3ccccc3)N2C[C@@H]1Cc1ccc(OC)cc1`: 5.16%.
For `Cc1ccc(O)c(/C=N/NC(=O)Cc2ccc(Cl)cc2)c1` the value was -8.7%; for `COC(=O)C1=C(C)N(Cc2ccccc2)C(=O)N[C@H]1CCc1ccccc1`, 8.96%; for `CCOC(=O)C1CCCN(C2=NC(=O)/C(=C/c3ccc(OC)c(OC)c3)S2)C1` (stereo not given), 7.19%.
For `CCOC(=O)C1CCN(C2=NC(=O)/C(=C/c3ccc(OC)c(OC)c3)S2)CC1`, the inhibition was 12.3%.
Next, `COc1ccccc1/C=C1\SC(N2CCC(C)CC2)=NC1=O`: 8.78%.
For `COc1ccc(OC)c(/C=C2\SC(N3CCCC(C)C3)=NC2=O)c1` (stereo not given) the value was 2.99%; for `CCOC(=O)C1CCN(C2=NC(=O)/C(=C/c3ccc(Cl)cc3)S2)CC1`, 7.83%; for `CCOC(=O)C1CCCN(C2=NC(=O)/C(=C/c3ccc(OC)cc3)S2)C1` (stereo not given), 8.26%.
Next, `CC1CCN(C2=NC(=O)/C(=C/c3cccc(O)c3)S2)CC1`: 3.71%; `COc1cccc(/C=C2\SC(N3CCCC(C)C3)=NC2=O)c1OC` (stereo not given): 10.3%.
In the case of `CSCCC(=O)N1C(C)CCCC1C(=O)O` (stereo not given), the inhibition is 8.45%.
Next, `COc1ccccc1-n1c(C)cc(/C=C2\C(=N)N3N=C(CC(=O)N4CCOCC4)SC3=NC2=O)c1C`: 13.5%.
Next, `CCCN(CC(=O)Nc1ccccc1C)C(=O)Cc1cccs1`: 9.22%; `COC(=O)C1=C(CS(=O)(=O)c2ccc(Cl)cc2)NC(=O)NC1c1ccc(O)c(OC)c1` (stereo not given): 0.39%.
Next, `CC(C)(C)NC(=S)NNC(=O)c1ccc2ncccc2c1`: 4.55%; `O=C(NN=C1CCC(=NNC(=O)c2ccccn2)CC1)c1ccccn1`: 10.4%.
